Data as given in PubChem BioAssay (Tox21).
Unmarked numbers belong to inactive results. Inconclusive results are not listed. A call without a number means that no potency is given here. Calls of active or inactive are those of the source. Calls follow the shape of the dose curve; as a rule, active = well fitted curve in the direction sought with a large enough effect in the repeat runs; inconclusive = weak or mixed curves; inactive = no such curve, though single readings can be large; an effect the other way counts as inactive or inconclusive.

How the values were obtained:
[1] = A CellTox Green Cytotoxicity Assay to monitor cytotoxicity in HEK293 cells - 40 hour (AID 1224871); also: nearly all actives have a fitted effect of over 45% in size; also: potency is read from the fitted curve at half-maximal effect
Method in brief: (§1)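 Fluorescence from a DNA-binding dye excluded by viable cells was measured repeatedly in the same HEK293 wells (600 cells/well) during continuous compound exposure at 37 C. Each assay gives one read point: 0, 8, 16, 24, 32 or 40 h.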

[2] = qHTS RealTime-Glo MT Cell Viability Assay in HEK293 cells - 40 hour (AID 1224874); details: RealTime-Glo luminescence; max response: hits give low values; also: nearly all actives have a fitted effect of over 50% in size; also: potency is read from the fitted curve at half-maximal effect
Method in brief: (§2)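 Luminescence, which tracks viable cell number through reduction of the prosubstrate to a NanoLuc substrate, was read over continuous 37 C culture. Cells (600/well) were premixed with reagent and rested 5 h before 23 nL of compound in DMSO was pinned.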

[3] = A CellTox Green Cytotoxicity Assay to monitor cytotoxicity in HEK293 cells - 24 hour (AID 1224875); also: nearly all actives have a fitted effect of over 45% in size; also: potency is read from the fitted curve at half-maximal effect
Method in brief: as §1

[4] = A CellTox Green Cytotoxicity Assay to monitor cytotoxicity in HepG2 cells - 16 hour (AID 1224876); also: nearly all actives have a fitted effect of over 45% in size; also: potency is read from the fitted curve at half-maximal effect
Method in brief: (§3)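 Real-time cytotoxicity: fluorescence of a cell-impermeant cyanine dye binding DNA of dead HepG2 cells, measured repeatedly (0–40 h) during compound exposure at 37 C. Cells seeded 600/well with reagent, dosed after 5 h.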

[5] = qHTS RealTime-Glo MT Cell Viability Assay in HepG2 cells - 32 hour (AID 1224877); also: nearly all actives have a fitted effect of over 55% in size
Method in brief: (§4)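 HepG2 cells (600/well) were dispensed with RealTime-Glo reagents, incubated 5 h at 37 °C, then treated with compounds in DMSO for up to 40 h. Nonlytic NanoLuc luminescence reflecting viable cells was read at each stated time point.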

[6] = A CellTox Green Cytotoxicity Assay to monitor cytotoxicity in HepG2 cells - 24 hour (AID 1224878); also: nearly all actives have a fitted effect of over 45% in size; also: potency is read from the fitted curve at half-maximal effect
Method in brief: as §3

[7] = A CellTox Green Cytotoxicity Assay to monitor cytotoxicity in HepG2 cells - 40 hour (AID 1224879); also: nearly all actives have a fitted effect of over 40% in size; also: potency is read from the fitted curve at half-maximal effect
Method in brief: as §3

[8] = qHTS RealTime-Glo MT Cell Viability Assay in HEK293 cells - 0 hour (AID 1224880)
Method in brief: as §2

[9] = A CellTox Green Cytotoxicity Assay to monitor cytotoxicity in HEK293 cells - 32 hour (AID 1224881); also: nearly all actives have a fitted effect of over 40% in size; also: potency is read from the fitted curve at half-maximal effect
Method in brief: as §1

[10] = A CellTox Green Cytotoxicity Assay to monitor cytotoxicity in HepG2 cells - 0 hour (AID 1224882); also: nearly all actives have a fitted effect of over 35% in size; also: potency is read from the fitted curve at half-maximal effect
Method in brief: as §3

[11] = A CellTox Green Cytotoxicity Assay to monitor cytotoxicity in HepG2 cells - 32 hour (AID 1224883); also: nearly all actives have a fitted effect of over 50% in size; also: potency is read from the fitted curve at half-maximal effect
Method in brief: as §3

[12] = A CellTox Green Cytotoxicity Assay to monitor cytotoxicity in HEK293 cells - 8 hour (AID 1224884); also: nearly all actives have a fitted effect of over 35% in size
Method in brief: as §1

[13] = qHTS RealTime-Glo MT Cell Viability Assay in HepG2 cells - 16 hour (AID 1224885); also: nearly all actives have a fitted effect of over 50% in size
Method in brief: as §4

[14] = qHTS RealTime-Glo MT Cell Viability Assay in HEK293 cells - 24 hour (AID 1224886); also: nearly all actives have a fitted effect of over 50% in size; also: potency is read from the fitted curve at half-maximal effect
Method in brief: (§5)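 HEK293 cells seeded with NanoLuc/prosubstrate reagent, rested 5 h at 37 C, then dosed and kept at 37 C up to 40 h. Nonlytic real-time luminescence from viable cells read at 0, 8, 16, 24, 32 and 40 h.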

[15] = qHTS RealTime-Glo MT Cell Viability Assay in HEK293 cells - 8 hour (AID 1224887); also: nearly all actives have a fitted effect of over 50% in size; also: potency is read from the fitted curve at half-maximal effect
Method in brief: as §2

[16] = A CellTox Green Cytotoxicity Assay to monitor cytotoxicity in HEK293 cells - 16 hour (AID 1224888); also: nearly all actives have a fitted effect of over 35% in size
Method in brief: as §1

[17] = qHTS RealTime-Glo MT Cell Viability Assay in HepG2 cells - 0 hour (AID 1224889); also: nearly all actives have a fitted effect of over 50% in size
Method in brief: as §4

[18] = A CellTox Green Cytotoxicity Assay to monitor cytotoxicity in HepG2 cells - 8 hour (AID 1224890); also: nearly all actives have a fitted effect of over 45% in size; also: potency is read from the fitted curve at half-maximal effect
Method in brief: as §3

[19] = qHTS RealTime-Glo MT Cell Viability Assay in HEK293 cells - 16 hour (AID 1224872)
Method in brief: as §5

[20] = qHTS RealTime-Glo MT Cell Viability Assay in HepG2 cells - 8 hour (AID 1224873); also: nearly all actives have a fitted effect of over 55% in size
Method in brief: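 Real-time viability: cells seeded at 600 per well together with NanoLuc and cell-permeant prosubstrate, compounds added after 5 h incubation. Luminescence tracked at 0, 8, 16, 24, 32 and 40 h of exposure.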

With O=C(Cn1ccnc1[N+](=O)[O-])NCCO the Potency [1] was “inactive”, the max response [2] was 4.23% and the Potency [3] was “inactive”. The Potency [4] was “inactive”, the Potency [5] was “inactive” and the Potency [6] was “inactive”. The Potency [7] was “inactive”, the Potency [8] was “inactive” and the Potency [9] was “inactive”. The Potency [10] was “inactive”, the Potency [11] was “inactive” and the Potency [12] was “inactive”. For the same molecule, the Potency [13] was “inactive”, the Potency [14] was “inactive” and the Potency [15] was “inactive”. The Potency [16] was “inactive”, the Potency [17] was “inactive” and the Potency [18] was “inactive”.

With C/C=C(/C(=C/C)c1ccc(O)cc1)c1ccc(O)cc1 the Potency [19] was “inactive”, the Potency [20] was “inactive” and the Potency [2] was 19 µM (active). For the same molecule, the Potency [3] was “inactive”, the Potency [4] was 15.1 µM (active) and the Potency [5] was “inactive”. The Potency [6] was 16.9 µM (active), the Potency [7] was 19 µM (active) and the Potency [9] was “inactive”. The Potency [10] was “inactive”, the Potency [11] was 16.9 µM (active) and the Potency [12] was “inactive”. The Potency [15] was “inactive”, the Potency [16] was “inactive” and the Potency [18] was 15.1 µM (active).

For CO[C@]1(NC(=O)CSC(F)F)C(=O)N2C(C(=O)O)=C(CSc3nnnn3CCO)CO[C@H]21, the Potency [19] was “inactive”, the Potency [20] was “inactive” and the max response [2] was 21.2%. For the same molecule, the Potency [3] was “inactive”, the Potency [4] was “inactive” and the Potency [5] was “inactive”. For the same molecule, the Potency [6] was “inactive”, the Potency [7] was “inactive” and the Potency [8] was “inactive”. For the same molecule, the Potency [9] was “inactive”, the Potency [10] was “inactive” and the Potency [11] was “inactive”. The Potency [12] was “inactive”, the Potency [13] was “inactive” and the Potency [14] was “inactive”. For the same molecule, the Potency [15] was “inactive”, the Potency [16] was “inactive” and the Potency [17] was “inactive”. The Potency [18] was “inactive”.

In the case of C=CC(=O)OCC1CC2CC1C1CCC(COC(=O)C=C)C21 (stereo not given), the Potency [1] is reported as 49 µM (active), the Potency [3] is reported as 49 µM (active) and the Potency [4] is reported as “inactive”. The Potency [6] was 49 µM (active), the Potency [7] was 38.9 µM (active) and the Potency [8] was “inactive”. The Potency [9] was 49 µM (active), the Potency [11] was 43.6 µM (active) and the Potency [12] was “inactive”. The Potency [15] was “inactive”, the Potency [16] was “inactive” and the Potency [17] was “inactive”.

For COC(=O)CS, the Potency [19] was “inactive”, the Potency [20] was “inactive” and the max response [2] was 0.933%. The Potency [3] was “inactive”, the Potency [4] was “inactive” and the Potency [5] was “inactive”. For the same molecule, the Potency [6] was “inactive”, the Potency [8] was “inactive” and the Potency [10] was “inactive”. For the same molecule, the Potency [11] was “inactive”, the Potency [12] was “inactive” and the Potency [14] was “inactive”. The Potency [15] was “inactive”, the Potency [16] was “inactive” and the Potency [17] was “inactive”. The Potency [18] was “inactive”.

With COc1ccccc1NC(=O)c1cc2ccccc2cc1O the Potency [1] was “inactive”, the Potency [2] was 34.7 µM (active) and the Potency [3] was “inactive”. The Potency [4] was “inactive”, the Potency [6] was “inactive” and the Potency [8] was “inactive”. The Potency [9] was “inactive”, the Potency [11] was “inactive” and the Potency [12] was “inactive”. For the same molecule, the Potency [14] was 34.7 µM (active), the Potency [15] was 34.7 µM (active) and the Potency [16] was “inactive”. The Potency [17] was “inactive” and the Potency [18] was “inactive”.

For Cc1ccc2c(Br)cc(Br)c(O)c2n1, the Potency [19] was “inactive”, the Potency [20] was “inactive” and the Potency [2] was 5.35 µM (active). The Potency [4] was “inactive”, the Potency [5] was “inactive” and the Potency [6] was “inactive”. For the same molecule, the Potency [7] was “inactive”, the Potency [8] was “inactive” and the Potency [9] was “inactive”. For the same molecule, the Potency [10] was “inactive”, the Potency [11] was “inactive” and the Potency [12] was “inactive”. For the same molecule, the Potency [13] was “inactive”, the Potency [15] was “inactive” and the Potency [16] was “inactive”. For the same molecule, the Potency [17] was “inactive” and the Potency [18] was “inactive”.

With C/C=C\C/C=C/CCCCCCCCOC(C)=O the Potency [19] was “inactive”, the Potency [20] was “inactive” and the max response [2] was -25.6%. The Potency [3] was “inactive”, the Potency [4] was “inactive” and the Potency [5] was “inactive”. The Potency [6] was “inactive”, the Potency [7] was “inactive” and the Potency [8] was “inactive”. The Potency [9] was “inactive”, the Potency [10] was “inactive” and the Potency [11] was “inactive”. For the same molecule, the Potency [12] was “inactive”, the Potency [13] was “inactive” and the Potency [14] was “inactive”. The Potency [16] was “inactive”.

With CCOC(=O)c1ccc(C#Cc2ccc3c(c2)C(C)(C)CCS3)nc1 the Potency [1] was “inactive”, the Potency [3] was “inactive” and the Potency [4] was “inactive”. The Potency [5] was “inactive”, the Potency [6] was “inactive” and the Potency [8] was “inactive”. For the same molecule, the Potency [10] was “inactive”, the Potency [12] was “inactive” and the Potency [13] was “inactive”. The Potency [16] was “inactive” and the Potency [18] was “inactive”.

For O=C(Nc1cccc2c(=O)cc(-c3nn[nH]n3)oc12)c1ccc(OCCCCc2ccccc2)cc1, the Potency [19] was “inactive”, the Potency [20] was “inactive” and the max response [2] was -0.852%. For the same molecule, the Potency [3] was “inactive”, the Potency [5] was “inactive” and the Potency [9] was “inactive”. The Potency [10] was 26.8 µM (active), the Potency [12] was “inactive” and the Potency [13] was “inactive”. For the same molecule, the Potency [14] was “inactive”, the Potency [15] was “inactive” and the Potency [16] was “inactive”. For the same molecule, the Potency [18] was 21.3 µM (active).

In the case of C=CC(=O)[O-].C=CC(=O)[O-].[Zn+2], the Potency [19] is reported as “inactive”, the Potency [20] is reported as “inactive” and the max response [2] is reported as 0.547%. The Potency [3] was “inactive”, the Potency [4] was “inactive” and the Potency [5] was “inactive”. The Potency [6] was “inactive”, the Potency [8] was “inactive” and the Potency [9] was “inactive”. For the same molecule, the Potency [10] was “inactive”, the Potency [11] was “inactive” and the Potency [12] was “inactive”. The Potency [13] was “inactive”, the Potency [14] was “inactive” and the Potency [15] was “inactive”. The Potency [16] was “inactive”, the Potency [17] was “inactive” and the Potency [18] was “inactive”.

With Cc1ccco1 the Potency [19] was “inactive”, the Potency [20] was “inactive” and the max response [2] was 15.4%. For the same molecule, the Potency [3] was “inactive”, the Potency [4] was “inactive” and the Potency [5] was “inactive”. For the same molecule, the Potency [6] was “inactive”, the Potency [7] was “inactive” and the Potency [8] was “inactive”. For the same molecule, the Potency [9] was “inactive”, the Potency [10] was “inactive” and the Potency [11] was “inactive”. The Potency [12] was “inactive”, the Potency [13] was “inactive” and the Potency [14] was “inactive”. For the same molecule, the Potency [15] was “inactive”, the Potency [16] was “inactive” and the Potency [17] was “inactive”. For the same molecule, the Potency [18] was “inactive”.

For CC[N+](CC)(CCNC(=O)C(=O)NCC[N+](CC)(CC)Cc1ccccc1Cl)Cc1ccccc1Cl, the Potency [19] was “inactive”, the Potency [20] was “inactive” and the max response [2] was 0.73%. For the same molecule, the Potency [3] was “inactive”, the Potency [4] was “inactive” and the Potency [5] was “inactive”. For the same molecule, the Potency [6] was “inactive”, the Potency [7] was “inactive” and the Potency [8] was “inactive”. The Potency [9] was “inactive”, the Potency [11] was “inactive” and the Potency [12] was “inactive”. The Potency [13] was “inactive”, the Potency [14] was “inactive” and the Potency [15] was “inactive”. For the same molecule, the Potency [16] was “inactive” and the Potency [17] was “inactive”.
